# Experimental data: PubChem BioAssay
# Calls of active or inactive are those of the source. Rule as the data show it, unless noted: active = inhibition above about 80%; inactive = the rest.
# How the values were obtained:
# [1] = LFS_MB_P medulloblastoma growth inhibition, cell-based, chromothripsis tumors, cisplatin or BGB combos (AID 1671449); details: LFS_MB_P medulloblastoma cells;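 also: cells exposed for 96 hours; 0% = vehicle DMSO and 100% = killing by high DMSO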
# [2] = HDN33 neuroblastoma growth inhibition, cell-based, chromothripsis tumors, cisplatin or BGB combos (AID 1671450); details: HDN33 neuroblastoma cells, stronger effect = higher value;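 also: cells exposed to compound for four days; 0% = vehicle DMSO and 100% = cell killing by high DMSO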
# [3] = ICB984 medulloblastoma cell growth inhibition, synergistic combos for chromothripsis tumors, cisplatin or BGB combos (AID 1671451; call rule not given here;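 also: cells exposed for 96 hours before readout; 0% = vehicle DMSO and 100% = killing by high DMSO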); details: ICB984 medulloblastoma cells, drug combinations, stronger effect = higher value
# [4] = LFS_MB_1R medulloblastoma cell growth inhibition, synergistic combos for chromothripsis tumors, cisplatin or BGB combos (AID 1671452); details: LFS_MB_1R medulloblastoma cells, stronger effect = higher value;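 also: cells exposed for 96 hours before readout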
# [5] = HTB85 osteosarcoma cell growth inhibition, synergistic combos for chromothripsis tumors, BGB or cisplatin IC20 combos (AID 1671453); details: HTB85 osteosarcoma cells, drug combinations, stronger effect = higher value;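 also: cells exposed for 96 hours before readout; 0% = vehicle DMSO and 100% = high DMSO killing control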
# [6] = CRL2098 osteosarcoma cell growth inhibition, synergistic combos for chromothripsis tumors, BGB or cisplatin IC20 combos (AID 1671454); details: CRL2098 osteosarcoma cells, drug combinations, stronger effect = higher value;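 also: cells exposed for 96 h before readout; 0% = vehicle DMSO and 100% = killing by high DMSO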
# [7] = HD-MB03 medulloblastoma cell growth inhibition, synergistic combos for chromothripsis tumors, BGB or cisplatin IC20 combos (AID 1671455; in the data active = inhibition above about 83%;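 also: 0% = vehicle DMSO and 100% = high DMSO as cytotoxic control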); details: HD-MB03 medulloblastoma cells, stronger effect = higher value
# [8] = UWB1.289 ovarian carcinoma cell growth inhibition, synergistic combos for chromothripsis tumors, BGB or cisplatin combos (AID 1671456); details: UWB1.289 ovarian carcinoma cells, stronger effect = higher value;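 also: cells exposed to compound for four days; 0% = vehicle DMSO and 100% = killing by high DMSO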
# [9] = LFS_MB_2R medulloblastoma cell growth inhibition, synergistic combos for chromothripsis tumors, cisplatin combos (AID 1671457); details: LFS_MB_2R medulloblastoma cells, stronger effect = higher value;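 also: cells exposed to compound for four days before readout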
# [10] = MDA-MB-436 breast carcinoma cell growth inhibition, synergistic combos for chromothripsis tumors, BGB or cisplatin combos (AID 1671458; call rule not given here;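 also: cells exposed for 96 hours; 0% = vehicle DMSO and 100% = killing by high DMSO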); details: MDA-MB-436 breast carcinoma growth inhibition, drug combinations, stronger effect = higher value
# [11] = UWB1.289_BRCA1 ovarian cancer growth, cell-based, BGB or cisplatin combinations (AID 1671459); details: UWB1.289 BRCA1 ovarian carcinoma, drug combinations, stronger effect = higher value
# [12] = human astrocyte viability loss, single and combined drugs, cytotoxicity control for chromothriptic childhood tumor combination screen, cell-based, BGB or cisplatin IC20 combos (AID 1671460); details: Human astrocytes, drug combinations, stronger effect = higher value;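 also: cells exposed to compounds for 96 hours before viability readout; 0% = vehicle and 100% = killing control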
# [13] = growth inhibition of BT084 medulloblastoma cells, cell-based, ICGC_MB145, cisplatin and BGB IC40 combos (AID 1671461); details: drug combinations, stronger effect = higher value;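 also: cells exposed to drugs for 96 hours; 0% = vehicle DMSO and 100% = high DMSO full killing control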
# [14] = growth inhibition of RCMB18 medulloblastoma cells, cell-based, cisplatin and BGB IC40 combos (AID 1671462); details: stronger effect = higher value;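 also: cells exposed to compound for four days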
# [15] = growth inhibition of CRL1545 osteosarcoma cells, cell-based, cisplatin and BGB IC20 combos (AID 1671464); details: stronger effect = higher value;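 also: cells exposed to compound for 96 hours before readout; 0% = vehicle DMSO and 100% = high DMSO killing control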
# [16] = measured here: combination with BGB IC40, at 0.05 µM
# [17] = measured here: with BGB IC20 combination, at 0.5 µM
# [18] = measured here: with cisplatin IC20 combination, at 0.5 µM
# [19] = measured here: combination with cisplatin, at 0.5 µM
# [20] = measured here: combination with cisplatin, at 5 µM
smiles,measurement,setting,value
CN(C)C(=S)NN=C(c1ccccn1)c1ccccn1,inhibition,"[1]; at 0.5 µM, stronger effect = higher value",9.49% (inactive)
same,inhibition,"[1]; measured here: combination with BGB IC20, at 0.005 µM",65.9%
same,inhibition,"[1]; measured here: combination with BGB IC40, at 0.005 µM",60.3%
same,inhibition,[1]; [16],73.6%
same,inhibition,"[1]; measured here: combination with cisplatin, at 0.5 µM, stronger effect = higher value",14.7%
same,inhibition,"[1]; measured here: combination with cisplatin, at 5 µM, stronger effect = higher value",65.2%
same,inhibition,"[2]; BGB combo, at 5 µM",93.5%
same,inhibition,[2]; at 0.5 µM,96.3% (active)
same,inhibition,"[2]; cisplatin combo, at 5 µM",96.8%
same,inhibition,[2]; [17],96.5%
same,inhibition,[2]; [18],96.3%
same,inhibition,"[2]; single agent, at 5 µM",95.4%
same,inhibition,"[3]; BGB IC20 combo, at 0.005 µM",49.9%
same,inhibition,"[3]; BGB IC40 combo, at 0.005 µM",48.2%
same,inhibition,"[3]; BGB IC40 combo, at 0.05 µM",88.6%
same,inhibition,[3]; at 0.5 µM,-3.29% (inactive)
same,inhibition,"[3]; cisplatin combo, at 0.05 µM",88.1%
same,inhibition,"[3]; cisplatin combo, at 0.5 µM",-11.8%
same,inhibition,"[3]; cisplatin combo, at 5 µM",27.2%
same,inhibition,"[3]; measured here: 5 uM single agent, at 5 µM",32%
same,inhibition,[4]; at 0.5 µM,82.5% (active)
same,inhibition,[4]; [16],62.2%
same,inhibition,[4]; [19],96.8%
same,inhibition,[4]; [20],91.5%
same,inhibition,[5]; at 0.5 µM,89.9% (active)
same,inhibition,"[5]; measured here: with BGB IC20, at 0.5 µM",85.2%
same,inhibition,"[5]; measured here: with BGB IC20, at 5 µM",92.5%
same,inhibition,"[5]; measured here: with cisplatin IC20, at 0.5 µM",91%
same,inhibition,"[5]; measured here: with cisplatin IC20, at 5 µM",88.7%
same,inhibition,"[5]; single agent, at 5 µM",90.5%
same,inhibition,[6]; at 0.5 µM,98% (active)
same,inhibition,"[6]; measured here: combination with BGB at IC20, at 0.5 µM",97.8%
same,inhibition,"[6]; measured here: combination with cisplatin at IC20, at 0.5 µM",98.6%
same,inhibition,[7]; at 0.5 µM,86.8% (active)
same,inhibition,"[7]; measured here: combo with BGB at IC20, at 0.5 µM",70.3%
same,inhibition,"[7]; measured here: combo with cisplatin at IC20, at 0.5 µM",93.8%
same,inhibition,[8]; at 0.5 µM,88% (active)
same,inhibition,"[8]; measured here: inhibition with BGB combination, at 0.05 µM",90.6%
same,inhibition,"[8]; measured here: inhibition with cisplatin combination, at 0.05 µM",92.1%
same,inhibition,[9]; at 0.5 µM,61.3% (inactive)
same,inhibition,[9]; [19],70.1%
same,inhibition,[9]; [20],64.5%
same,inhibition,[10]; at 0.5 µM,81.2% (active)
same,inhibition,"[10]; measured here: BGB combination, at 0.5 µM",73.4%
same,inhibition,"[10]; measured here: BGB combination, at 5 µM",86%
same,inhibition,"[10]; measured here: cisplatin combination, at 0.5 µM",85.1%
same,inhibition,"[10]; measured here: cisplatin combination, at 5 µM",93.7%
same,inhibition,"[11]; BGB combination, concentration series, at 5 µM",121%
same,inhibition,[11]; at 0.5 µM,87% (active)
same,inhibition,"[11]; cisplatin combination, concentration series, at 5 µM",127%
same,inhibition,[12]; at 0.5 µM,77.8% (inactive)
same,inhibition,"[12]; measured here: combo with BGB IC20, at 0.5 µM",77.7%
same,inhibition,"[12]; measured here: combo with cisplatin IC20, at 0.5 µM",72.8%
same,inhibition,[13]; at 0.5 µM,72.7% (inactive)
same,inhibition,"[13]; cisplatin combination, at 0.5 µM",77.7%
same,inhibition,"[13]; cisplatin combination, at 5 µM",74%
same,inhibition,"[13]; measured here: BGB IC40 combination 0.05 uM, at 0.05 µM",80.3%
same,inhibition,"[13]; single agent, at 5 µM",83.9%
same,inhibition,[14]; at 0.5 µM,82.2% (active)
same,inhibition,"[14]; cisplatin combo, at 5 µM",90.5%
same,inhibition,"[14]; measured here: BGB IC40 combination, at 0.05 µM",80.1%
same,inhibition,[14]; [19],86%
same,inhibition,"[14]; single agent, at 5 µM",94.3%
same,inhibition,[15]; at 0.5 µM,96.9% (active)
same,inhibition,[15]; [17],97.1%
same,inhibition,[15]; [18],96.8%
same,inhibition,"[15]; single agent, at 0.05 µM",88.4%
same,inhibition,"[15]; single agent, at 5 µM",89.2%
